Results filed as inconclusive are left out. The source made the active and inactive calls. Unless noted, calls follow the shape of the full dose curve.
How the values were obtained:
[1] = molecular target: Bile acid receptor (Homo sapiens) (UniProt Q96RI1); assay: qHTS assay for small molecule antagonists of farnesoid X receptor signaling (AID 588526); also: potency is read from the fitted curve at half-maximal effect
Method in brief: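 Antagonist mode: titrated compounds tested against chenodeoxycholic acid stimulation (normalized to 50 uM CDCA and DMSO) in GeneBLAzer HEK293T cells for 16 h. Beta-lactamase read by CCF4 fluorescence; IC50 from Hill fits.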

[2] = molecular target: Bile acid receptor (Homo sapiens) (UniProt Q96RI1); assay: qHTS assay for small molecule agonists of farnesoid X receptor signaling (AID 588527); settings: HEK293T FXR-UAS-bla, beta-lactamase ratio, 16 h; activation: stronger effect = higher value;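 also: series mostly up to about 77 µM; 0% = vehicle basal and 100% = reference agonist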
Method in brief: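 FXR-UAS-bla HEK293T cells (10% dialyzed FBS) preincubated 5-7 h at 37 C, then compounds at up to 92 uM for 16 h at 37 C. CCF4 beta-lactamase read-out after 2 h RT. Normalized to chenodeoxycholic acid (100 uM) and DMSO; Hill fit gave EC50 and efficacy.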

[3] = molecular target: Peroxisome proliferator-activated receptor delta (Homo sapiens) (UniProt Q03181); assay: qHTS assay for small molecule agonists of peroxisome proliferator-activated receptor delta signaling (AID 588534);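 also: 0% = DMSO basal wells and 100% = positive control agonist at 10 µM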
Method in brief: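 Agonist-mode beta-lactamase reporter readout (CCF4 dye, 2 h at RT) after 18 h at 37 °C exposure to a titration; Hill-equation fitting gave EC50 and maximal response.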

[4] = qHTS assay for small molecule antagonists of peroxisome proliferator-activated receptor delta signaling (AID 588535; active = well fitted inhibition curve with a large enough effect in the signal ratio, with a control signal flat, not every such curve was filed as active; the % refers to the signal ratio;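 as to max response: cells co-treated with a PPAR-delta agonist as stimulator during compound exposure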); settings: HEK293T PPARd-UAS-bla, beta-lactamase FRET ratio, 18 h; 460 nm channel
Method in brief: (§1)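 Fluorescence from CCF4-loaded GeneBLAzer PPAR-delta-UAS-bla HEK293T cells (2 hrs RT loading) quantified reporter inhibition after an 18 hr, 37 C compound exposure across a titration.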

[5] = molecular target: Peroxisome proliferator-activated receptor gamma (Homo sapiens) (UniProt P37231); assay: qHTS assay for small molecule agonists of peroxisome proliferator-activated receptor gamma signaling (AID 588536; active = well fitted curve in the direction sought with a large enough effect in the signal ratio, with a control signal flat, not every such curve was filed as active; the % refers to the signal ratio;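 also: 0% = DMSO basal wells and 100% = rosiglitazone at 2 µM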)
Method in brief: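 Cells were plated and held 6–6.5 h at 37 C, then compounds were added as a titration series. After a further 16 h, CCF4 dye was loaded for 2 h at room temperature and emission at 460/530 nm recorded.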

[6] = molecular target: Vitamin D3 receptor (Homo sapiens) (UniProt P11473); assay: qHTS assay for small molecule antagonists of vitamin D receptor signaling (AID 588541); also: potency is read from the fitted curve at half-maximal effect
Method in brief: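 VDR-UAS-bla HEK293T cells in 2% charcoal-stripped FBS were stimulated with 1-alpha,25-dihydroxyvitamin D3 (3 nM final) plus compound for 16 h at 37 C. The beta-lactamase CCF4 readout was normalized to 50 nM agonist and DMSO, and Hill fits gave IC50.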

[7] = molecular target: Vitamin D3 receptor (Homo sapiens) (UniProt P11473); assay: qHTS assay for small molecule agonists of vitamin D receptor signaling (AID 588543);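 also: 0% = DMSO basal and 100% = reference agonist control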
Method in brief: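 β-lactamase reporter, VDR-UAS-bla HEK293T, agonist mode. Cells plated 5 h at 37 °C, compound titration 16 h at 37 °C, CCF4 dye 2 h RT, ratio 460/530 nm. Hill fit → EC50, efficacy vs 50 nM 1α,25-(OH)2D3.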

[8] = qHTS assay for small molecule agonists of retinoid X receptor alpha signaling (AID 588544); settings: HEK293T RXRa-UAS-bla, beta-lactamase reporter, 18 h; 530 nm emission;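 as to activation: 0% = DMSO basal wells and 100% = reference agonist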
[9] = molecular target: Retinoic acid receptor RXR-alpha (Homo sapiens) (UniProt P19793); assay: as above
[10] = molecular target: Thyroid hormone receptor beta (Homo sapiens) (UniProt P10828); assay: qHTS assay for small molecule agonists of thyroid hormone receptor beta signaling (AID 588545);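 also: 0% = DMSO only and 100% = 10 nM T3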
Method in brief: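 TR-UAS-bla GripTite HEK 293 cells (2500/well, medium with 2% charcoal/dextran FBS) were treated in agonist mode for 18 h at 37 C, titrated. Beta-lactamase was read by CCF4 ratio after 2 h; normalized to 10 nM T3 (100%) and DMSO, Hill-fitted for EC50 and efficacy.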

[11] = qHTS assay for small molecule antagonists of retinoid X receptor alpha signaling (AID 588546; active = well fitted inhibition curve with a large enough effect in the signal ratio, with a control signal flat, not every such curve was filed as active; the % refers to the signal ratio;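 also: cells stimulated with 9-cis-retinoic acid as agonist; % is scaled to controls: 0 for no effect and ±100 for the full control effect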); settings: HEK293T RXRa-UAS-bla, beta-lactamase ratio, antagonist mode; measured here: W530 green channel, cytotoxicity proxy
Method in brief: (§2)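 Beta-lactamase reporter inhibition, read as CCF4 fluorescence ratio (ex 405, em 460/530 nm) after 2 h at RT. HEK293T UAS-bla cells, 2500/well, were stimulated with 9-cis-RA at 500 or 100 nM final alongside test compound for 18 h at 37 C.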

[12] = molecular target: Retinoic acid receptor RXR-alpha (Homo sapiens) (UniProt P19793); assay: as above; settings: HEK293T RXRa-UAS-bla, beta-lactamase ratio, antagonist mode
Method in brief: as §2

[13] = molecular target: Thyroid hormone receptor beta (Homo sapiens) (UniProt P10828); assay: qHTS assay for small molecule antagonists of thyroid hormone receptor beta signaling (AID 588547; active = well fitted inhibition curve with a large enough effect in the signal ratio, with a control signal flat, not every such curve was filed as active; the % refers to the signal ratio;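 also: cells stimulated with 0.4 nM T3 agonist during compound exposure; series mostly up to about 77 µM; % is scaled to controls: 0 for no effect and ±100 for the full control effect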); settings: TR-UAS-bla HEK293, beta-lactamase ratio, antagonist mode, 18 h
Method in brief: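 TR-UAS-bla GripTite HEK293 cells in 2% charcoal/dextran FBS medium; compounds 0.59 nM to 92 uM with T3 at 0.4nM final, 18 h at 37 C. Beta-lactamase read by CCF4 fluorescence (460/530 nm); Hill fits gave IC50 and efficacy.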

[14] = qHTS assay for small molecule agonists of the antioxidant response element (ARE) signaling pathway (AID 651741; active = well fitted activation curve with a large enough effect in the signal ratio; the % refers to the signal ratio; also: potency is read from the fitted curve at half-maximal effect; as to activation: % of control where 0% means no effect)
Method in brief: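 Stably integrated ARE-beta-lactamase reporter HepG2 cells; 16 h compound incubation, 37 C; LiveBLAzer FRET substrate 2 h at room temperature; fluorescence intensity.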

[15] = qHTS assay for small molecule activators of the p53 signaling pathway (AID 651743; active = well fitted activation curve with a large enough effect in the signal ratio, not every such curve was filed as active; the % refers to the signal ratio; also: series mostly up to about 92 µM; % of control where 0% means no effect); settings: HCT-116 p53RE-bla, beta-lactamase FRET ratio, 16 h; activation: stronger effect = higher value
Method in brief: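 Following 16 hours of compound exposure at 37 C, HCT-116 cells bearing the p53RE-bla reporter were loaded with LiveBLAzer B/G FRET substrate for 2 hours at room temperature and fluorescence intensity was recorded.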

[16] = qHTS assay for environmental chemicals that activate the Aryl hydrocarbon Receptor (AhR) signaling pathway (AID 651777; active = well fitted curve in the direction sought with a large enough effect; an effect the other way counts as inactive or inconclusive; also: nearly all actives have a fitted effect of over 15% in size; also: potency is read from the fitted curve at half-maximal effect; as to activation: % of control where 0% means no effect); settings: 1A2-DRE human hepatoma cells, luciferase, 24 h; activation: stronger effect = higher value
Method in brief: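 Stable CYP1A2 promoter/DRE-luciferase human hepatoma line treated 24 hr; One-Glo luminescence, 30 min RT.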

[17] = molecular target: Peroxisome proliferator-activated receptor alpha (Homo sapiens) (UniProt Q07869); assay: qHTS assay for small molecule agonists of the peroxisome proliferator-activated receptor alpha (PPARalpha) signaling pathway (AID 651778; active = well fitted curve in the direction sought with a large enough effect; an effect the other way counts as inactive or inconclusive; also: % of control where 0% means no effect); settings: PathHunter PPARalpha complementation, chemiluminescence, 6 h; max response: stronger effect = higher value
Method in brief: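 Enzyme-fragment complementation assay in which ligand-bound PPARalpha translocates and forms an active enzyme that generates chemiluminescence. Cells were plated overnight, exposed to compound for 6 hr at 37 C, and then given detection reagent for 60 min at room temperature.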

[18] = qHTS assay for small molecule agonists of the antioxidant response element (ARE) signaling pathway measured by Nrf2-dependant transcriptional activity (AID 720636; active = well fitted curve in the direction sought with a large enough effect in the repeat runs; an effect the other way counts as inactive or inconclusive;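 also: HepG2 cells with an ARE-driven luciferase reporter; % of control where 0% means no effect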)
Method in brief: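 Reporter gene assay, HepG2 ARE-luc: 16 hr compound, 37 C, 5% CO2; read-out luciferase luminescence.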

[19] = qHTS assay for small molecule agonists of the antioxidant response element (ARE) signaling pathway measured by Nrf2-dependant transcriptional activity - cell viability counter screen (AID 720653; active = well fitted curve in the direction sought with a large enough effect in the repeat runs; an effect the other way counts as inactive or inconclusive; also: potency is read from the fitted curve at half-maximal effect; as to max response: % is scaled to controls: 0 for no effect and ±100 for the full control effect); settings: ARE-bla HepG2 viability, CellTiter-Glo ATP luminescence, 16 h; max response: stronger effect = lower value
Method in brief: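 ARE-bla HepG2 cells treated with compounds for 16 h at 37C; this counter screen measures viability as intracellular ATP by CellTiter-Glo luminescence after 30 min at room temperature.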

[20] = qHTS assay for cell viability of HEK293 cells (AID 743288; active = well fitted curve in the direction sought with a large enough effect; an effect the other way counts as inactive or inconclusive; also: nearly all actives have a fitted effect of over 50% in size; also: potency is read from the fitted curve at half-maximal effect); settings: ATP luminescence (CellTiter-Glo), 18 h; max response: stronger effect = lower value
Method in brief: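 ATP luminescence (CellTiter-Glo) reports metabolically competent cell number after parental HEK293 cells, 2,000/well, were treated with DMSO-dissolved compounds for 18 h at 37 C; reagent incubation 30 min, room temperature.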

[21] = qHTS assay for cell viability of the p53RE-bla HCT-116 cell line (AID 743292; active = well fitted curve in the direction sought with a large enough effect; an effect the other way counts as inactive or inconclusive; also: % is scaled to controls: 0 for no effect and ±100 for the full control effect; nearly all actives have a fitted effect of over 55% in size)
Method in brief: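 Readout: CellTiter-Glo luminescence after 30 min RT. Treatment: compounds in DMSO, 16 h, 37 C. Cells: CellSensor p53RE-bla HCT-116, 4,000/well, preincubated 5 h.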

[22] = molecular target: Glucocorticoid receptor (Homo sapiens) (UniProt P04150); assay: qHTS assay for small molecule antagonists of glucocorticoid receptor signaling (AID 588533; active = well fitted inhibition curve with a large enough effect in the signal ratio, with a control signal flat, not every such curve was filed as active; the % refers to the signal ratio; also: % is scaled to controls: 0 for no effect and ±100 for the full control effect)
Method in brief: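 Antagonist-mode qHTS: compound titrations added to GRE-bla HeLa cells, then dexamethasone 2 nM final; 18 h, 37 C. CCF4 FRET fluorescence normalized to dexamethasone and DMSO; IC50 from Hill fit.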

[23] = molecular target: Peroxisome proliferator-activated receptor delta (Homo sapiens) (UniProt Q03181); assay: qHTS assay for small molecule antagonists of peroxisome proliferator-activated receptor delta signaling (AID 588535);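 as to max response: cells co-treated with a PPAR-delta agonist as stimulator during compound exposure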
Method in brief: as §1

[24] = molecular target: Peroxisome proliferator-activated receptor gamma (Homo sapiens) (UniProt P37231); assay: qHTS assay for small molecule antagonists of peroxisome proliferator-activated receptor gamma signaling (AID 588537; active = well fitted inhibition curve with a large enough effect in the signal ratio, with a control signal flat, not every such curve was filed as active; the % refers to the signal ratio;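 also: reporter cells co-stimulated with 50 nM rosiglitazone agonist during compound treatment; % of control where 0% means no effect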)
Method in brief: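 Fluorescence at 460 and 530 nm (405 nm excitation) reported beta-lactamase cleavage of CCF4 after 2 h room-temperature loading. HEK293 reporter cells in 1% charcoal/dextran-treated FBS had received compound and rosiglitazone for 16 h.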

[25] = qHTS assay for small molecule activators of the nuclear factor-kappa B (NF-kB) signaling pathway (AID 651749; active = well fitted activation curve with a large enough effect in the signal ratio; the % refers to the signal ratio; also: series mostly up to about 77 µM; % of control where 0% means no effect); settings: NF-kB-bla ME-180 cells, beta-lactamase FRET ratio, 16 h; activation: stronger effect = higher value
Method in brief: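 In this qHTS format, compounds acting as activators increase NF-kB-driven beta-lactamase in ME-180 cells, measured as disrupted FRET after 16 hr exposure at 37C and 5% CO2.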

[26] = molecular target: Nuclear receptor subfamily 1 group I member 2 (Rattus norvegicus) (UniProt Q9R1A7); assay: qHTS assay for small molecule activators of the rat pregnane X receptor (rPXR) signaling pathway (AID 651751; call rule not given here; also: 0% is about no effect); settings: rPXR reporter cells, luciferase (One-Glo), 24 h
[27] = qHTS assay for small molecule activators of the human pregnane X receptor (PXR) signaling pathway (AID 720659; call rule not given here; also: 0% is about no effect)

Peroxisome proliferator-activated receptor gamma (Homo sapiens), sequence (P37231 whole entry, looked up): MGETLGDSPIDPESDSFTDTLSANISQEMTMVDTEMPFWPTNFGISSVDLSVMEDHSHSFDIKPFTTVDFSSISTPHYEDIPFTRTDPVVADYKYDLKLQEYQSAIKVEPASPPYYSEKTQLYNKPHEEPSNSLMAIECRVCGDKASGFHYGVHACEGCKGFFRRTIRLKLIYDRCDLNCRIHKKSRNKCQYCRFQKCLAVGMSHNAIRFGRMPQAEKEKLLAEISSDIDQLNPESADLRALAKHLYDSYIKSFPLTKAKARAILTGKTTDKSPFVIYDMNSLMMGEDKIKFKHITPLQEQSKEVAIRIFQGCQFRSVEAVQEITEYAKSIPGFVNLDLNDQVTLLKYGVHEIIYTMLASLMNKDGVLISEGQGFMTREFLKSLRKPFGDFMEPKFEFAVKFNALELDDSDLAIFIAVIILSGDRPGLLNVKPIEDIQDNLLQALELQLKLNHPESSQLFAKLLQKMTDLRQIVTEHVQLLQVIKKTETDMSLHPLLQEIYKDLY
Retinoic acid receptor RXR-alpha (Homo sapiens), sequence (P19793 whole entry, looked up): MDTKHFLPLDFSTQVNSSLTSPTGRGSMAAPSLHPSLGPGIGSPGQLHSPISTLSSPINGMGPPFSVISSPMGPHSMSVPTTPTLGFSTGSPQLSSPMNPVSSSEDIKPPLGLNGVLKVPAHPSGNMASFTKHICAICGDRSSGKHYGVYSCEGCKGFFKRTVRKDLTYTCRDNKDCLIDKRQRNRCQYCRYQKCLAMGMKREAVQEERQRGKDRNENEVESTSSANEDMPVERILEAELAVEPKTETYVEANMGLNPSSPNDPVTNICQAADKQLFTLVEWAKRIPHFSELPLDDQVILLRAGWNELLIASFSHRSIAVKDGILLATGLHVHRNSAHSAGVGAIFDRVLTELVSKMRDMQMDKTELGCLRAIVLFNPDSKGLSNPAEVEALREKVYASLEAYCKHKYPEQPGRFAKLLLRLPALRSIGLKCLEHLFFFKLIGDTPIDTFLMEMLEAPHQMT
Thyroid hormone receptor beta (Homo sapiens), sequence (P10828 whole entry, looked up): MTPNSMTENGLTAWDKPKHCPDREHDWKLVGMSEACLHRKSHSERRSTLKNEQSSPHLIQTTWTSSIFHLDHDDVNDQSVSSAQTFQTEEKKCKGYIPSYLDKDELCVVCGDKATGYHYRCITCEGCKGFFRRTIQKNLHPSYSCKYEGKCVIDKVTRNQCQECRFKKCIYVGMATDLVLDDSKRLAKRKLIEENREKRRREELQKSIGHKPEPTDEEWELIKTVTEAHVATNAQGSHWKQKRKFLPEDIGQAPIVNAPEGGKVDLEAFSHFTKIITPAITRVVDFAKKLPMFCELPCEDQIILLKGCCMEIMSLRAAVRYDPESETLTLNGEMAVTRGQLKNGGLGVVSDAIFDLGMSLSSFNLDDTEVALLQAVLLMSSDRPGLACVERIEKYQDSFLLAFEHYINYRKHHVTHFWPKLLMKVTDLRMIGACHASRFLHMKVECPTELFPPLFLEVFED
Nuclear receptor subfamily 1 group I member 2 (Rattus norvegicus), sequence (Q9R1A7 whole entry, looked up): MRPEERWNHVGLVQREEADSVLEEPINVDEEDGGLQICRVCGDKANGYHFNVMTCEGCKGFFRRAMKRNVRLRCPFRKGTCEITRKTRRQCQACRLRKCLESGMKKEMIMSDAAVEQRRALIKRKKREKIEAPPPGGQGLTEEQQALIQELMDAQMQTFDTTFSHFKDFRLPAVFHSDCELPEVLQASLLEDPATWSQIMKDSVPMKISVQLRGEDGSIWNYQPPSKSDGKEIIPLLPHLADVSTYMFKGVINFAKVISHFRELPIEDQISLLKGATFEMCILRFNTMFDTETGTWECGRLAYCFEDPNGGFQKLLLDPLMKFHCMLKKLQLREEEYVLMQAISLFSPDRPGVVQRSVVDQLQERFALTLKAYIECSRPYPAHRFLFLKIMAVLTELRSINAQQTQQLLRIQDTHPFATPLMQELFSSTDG
Peroxisome proliferator-activated receptor alpha (Homo sapiens), sequence (Q07869 whole entry, looked up, the tested form may be a part): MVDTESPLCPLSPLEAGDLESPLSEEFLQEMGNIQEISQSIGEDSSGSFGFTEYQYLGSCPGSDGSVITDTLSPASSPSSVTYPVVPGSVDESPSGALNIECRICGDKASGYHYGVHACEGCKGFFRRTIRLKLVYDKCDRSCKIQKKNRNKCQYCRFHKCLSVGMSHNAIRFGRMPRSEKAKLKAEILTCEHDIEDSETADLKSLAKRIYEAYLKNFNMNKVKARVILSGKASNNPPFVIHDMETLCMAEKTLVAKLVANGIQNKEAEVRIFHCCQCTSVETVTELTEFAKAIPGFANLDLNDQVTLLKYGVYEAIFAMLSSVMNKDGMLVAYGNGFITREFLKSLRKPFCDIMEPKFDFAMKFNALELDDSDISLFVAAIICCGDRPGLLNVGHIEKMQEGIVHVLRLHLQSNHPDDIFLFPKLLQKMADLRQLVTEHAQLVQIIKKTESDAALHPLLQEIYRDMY
Vitamin D3 receptor (Homo sapiens), sequence (P11473 whole entry, looked up): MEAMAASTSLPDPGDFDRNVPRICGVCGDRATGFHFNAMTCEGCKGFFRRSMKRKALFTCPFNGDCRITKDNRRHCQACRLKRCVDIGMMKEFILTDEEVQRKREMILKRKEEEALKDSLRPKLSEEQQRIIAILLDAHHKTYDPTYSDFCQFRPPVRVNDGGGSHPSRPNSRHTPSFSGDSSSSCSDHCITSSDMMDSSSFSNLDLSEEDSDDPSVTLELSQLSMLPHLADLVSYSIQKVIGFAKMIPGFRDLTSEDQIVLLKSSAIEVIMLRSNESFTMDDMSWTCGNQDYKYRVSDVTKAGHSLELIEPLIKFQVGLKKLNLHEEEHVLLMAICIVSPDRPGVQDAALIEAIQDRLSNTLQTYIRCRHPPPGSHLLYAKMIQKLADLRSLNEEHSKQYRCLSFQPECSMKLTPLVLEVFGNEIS
Peroxisome proliferator-activated receptor delta (Homo sapiens), sequence (Q03181 whole entry, looked up): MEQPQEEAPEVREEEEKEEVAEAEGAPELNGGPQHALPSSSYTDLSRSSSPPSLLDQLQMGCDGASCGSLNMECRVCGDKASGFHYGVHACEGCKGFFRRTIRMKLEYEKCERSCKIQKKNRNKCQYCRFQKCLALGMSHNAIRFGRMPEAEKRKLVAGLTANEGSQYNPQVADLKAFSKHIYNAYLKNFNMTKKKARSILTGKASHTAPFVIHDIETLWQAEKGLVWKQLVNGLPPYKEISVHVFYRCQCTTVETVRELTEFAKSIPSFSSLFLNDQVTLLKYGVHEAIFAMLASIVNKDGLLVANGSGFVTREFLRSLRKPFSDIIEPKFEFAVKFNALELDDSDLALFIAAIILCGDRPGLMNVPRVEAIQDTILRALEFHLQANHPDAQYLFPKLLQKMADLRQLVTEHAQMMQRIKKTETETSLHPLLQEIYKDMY
Bile acid receptor (Homo sapiens), sequence (Q96RI1 whole entry, looked up): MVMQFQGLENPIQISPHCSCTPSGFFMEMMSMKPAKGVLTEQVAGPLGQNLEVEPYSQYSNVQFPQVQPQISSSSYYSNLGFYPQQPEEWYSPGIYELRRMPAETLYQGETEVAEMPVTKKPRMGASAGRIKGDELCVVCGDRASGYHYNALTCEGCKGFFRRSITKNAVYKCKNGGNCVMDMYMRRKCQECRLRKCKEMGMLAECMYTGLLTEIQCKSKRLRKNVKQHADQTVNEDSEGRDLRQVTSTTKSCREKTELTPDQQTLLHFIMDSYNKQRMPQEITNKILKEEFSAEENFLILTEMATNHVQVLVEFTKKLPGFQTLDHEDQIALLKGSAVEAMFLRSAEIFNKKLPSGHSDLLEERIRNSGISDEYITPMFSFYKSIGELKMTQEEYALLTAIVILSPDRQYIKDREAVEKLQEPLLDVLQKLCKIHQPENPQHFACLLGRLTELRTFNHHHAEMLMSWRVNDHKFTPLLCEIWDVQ
Glucocorticoid receptor (Homo sapiens), sequence (P04150 whole entry, looked up): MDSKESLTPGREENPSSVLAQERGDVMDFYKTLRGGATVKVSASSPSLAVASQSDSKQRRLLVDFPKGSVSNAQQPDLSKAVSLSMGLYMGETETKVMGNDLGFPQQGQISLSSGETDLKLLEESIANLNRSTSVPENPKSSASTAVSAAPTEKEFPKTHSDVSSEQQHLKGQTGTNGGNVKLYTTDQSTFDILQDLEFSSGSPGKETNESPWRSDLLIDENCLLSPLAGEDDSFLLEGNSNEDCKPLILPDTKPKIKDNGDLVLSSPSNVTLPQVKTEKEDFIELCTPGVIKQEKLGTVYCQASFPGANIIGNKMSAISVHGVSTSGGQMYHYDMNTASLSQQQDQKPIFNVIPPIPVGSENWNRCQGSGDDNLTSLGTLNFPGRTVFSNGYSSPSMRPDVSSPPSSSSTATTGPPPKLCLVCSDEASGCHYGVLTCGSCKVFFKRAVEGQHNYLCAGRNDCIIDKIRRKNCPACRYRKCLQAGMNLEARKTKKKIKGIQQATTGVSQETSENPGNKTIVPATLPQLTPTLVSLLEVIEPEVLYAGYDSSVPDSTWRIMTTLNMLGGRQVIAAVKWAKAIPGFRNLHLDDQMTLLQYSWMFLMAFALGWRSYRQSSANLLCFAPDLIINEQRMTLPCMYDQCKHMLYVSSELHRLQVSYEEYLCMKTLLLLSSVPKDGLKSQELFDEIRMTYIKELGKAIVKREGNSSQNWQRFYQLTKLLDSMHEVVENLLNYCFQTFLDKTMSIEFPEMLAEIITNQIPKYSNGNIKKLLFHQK

With `C#CCC1=C(C)[C@H](OC(=O)[C@H]2[C@H](C=C(C)C)C2(C)C)CC1=O` the Potency [1] was “inactive”, the activation [2] was 1.85% (inactive) and the outcome [3] was “inactive”. The max response [4] was 25.2%, the Potency [5] was “inactive” and the Potency [6] was “inactive”. For the same compound, the outcome [7] was “inactive”, the max response [8] was 11.7% and the Potency [9] was “inactive”. The Potency [10] was “inactive”, the max response [11] was -0.262% and the max response [12] was -4.47% (inactive). The activity change % (negative = inhibition) [13] was -5.41% (inactive), the Potency [14] was 61.1 µM (active) and the activation [15] was 1.18% (inactive). For the same compound, the activation [16] was 9.06% (inactive), the max response [17] was 3.44% (inactive) and the Potency [18] was “inactive”. The max response [19] was -1.44% (inactive), the max response [20] was -10.8% (inactive) and the Potency [21] was “inactive”.

For `CCCCCCCCCCCC#N`, the Potency [1] was “inactive”, the activation [2] was -2.48% (inactive) and the Potency [22] was “inactive”. For the same compound, the outcome [3] was “inactive”, the max response [4] was -15.4% and the Potency [23] was “inactive”. The Potency [5] was “inactive”, the Potency [24] was “inactive” and the Potency [6] was “inactive”. For the same compound, the outcome [7] was “inactive”, the max response [8] was 7.65% and the Potency [9] was “inactive”. The max response [11] was -6.71%, the activity change % (negative = inhibition) [13] was 16.2% (inactive) and the Potency [14] was “inactive”. For the same compound, the activation [15] was 0.106% (inactive), the activation [25] was -0.827% (inactive) and the activation [16] was 1.84% (inactive). The max response [17] was -0.162% (inactive), the Potency [18] was “inactive” and the max response [20] was -1.15% (inactive). The Potency [21] was “inactive”, the max response [26] was 0.164% (inactive) and the outcome [27] was “inactive”.

With `CCS(=O)(=O)c1cccnc1S(=O)(=O)NC(=O)Nc1nc(OC)cc(OC)n1` the Potency [1] was “inactive”, the activation [2] was 0.0623% (inactive) and the Potency [22] was “inactive”. The outcome [3] was “inactive”, the max response [4] was -45% and the Potency [5] was “inactive”. The Potency [24] was “inactive”, the Potency [6] was “inactive” and the outcome [7] was “inactive”. The Potency [10] was “inactive”, the max response [11] was -3.64% and the Potency [14] was 10.9 µM (active). For the same compound, the activation [15] was -3.66% (inactive), the activation [25] was -1.37% (inactive) and the Potency [16] was 31.6 µM (active). For the same compound, the max response [17] was -2.57% (inactive), the max response [19] was 15.3% (inactive) and the max response [20] was -6.2% (inactive). The Potency [21] was “inactive” and the max response [26] was -1.1% (inactive).

With `O=[N+]([O-])c1cc(C(F)(F)F)c(Cl)c([N+](=O)[O-])c1Nc1ncc(C(F)(F)F)cc1Cl` the Potency [1] was 25.1 µM (active), the activation [2] was 2.48% (inactive) and the outcome [3] was “inactive”. For the same compound, the Potency [6] was 22.4 µM (active), the max response [17] was -9.03% (inactive) and the Potency [18] was “inactive”. The Potency [19] was 35.5 µM (active), the Potency [20] was 35.5 µM (active) and the outcome [27] was “inactive”.

In the case of `COC(=O)c1ccccc1S(=O)(=O)NC(=O)Nc1nc(C)nc(OC)n1`, the Potency [1] is reported as “inactive”, the activation [2] is reported as -2.54% (inactive) and the outcome [3] is reported as “inactive”. For the same compound, the max response [4] was 36.9%, the Potency [23] was “inactive” and the Potency [6] was “inactive”. The outcome [7] was “inactive”, the Potency [10] was “inactive” and the max response [11] was -10.3%. For the same compound, the max response [12] was 25.6% (inactive), the activation [15] was 6.08% (inactive) and the max response [17] was 5.99% (inactive). For the same compound, the Potency [18] was “inactive”, the max response [19] was 13.7% (inactive) and the max response [20] was 9.36% (inactive). The max response [26] was -8.23% (inactive).
